# PubChem BioAssay (NCI)
# The panel holds about 83,000 compounds, 20% with a hit somewhere; the sample as a whole holds those more often.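 How to read the values: 0–100, growth inhibition (40 = 60% inhibited); 0, no net growth; -100 to 0, cell death (-40 = 40% of starting cells died; -100 = all dead).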 Unmarked numbers belong to inactive results. Calls of active or inactive are those of the source. How the source made its calls: active means growth percent below 10; inactive means the rest.
# Columns and labels:
# Assay in all cases: NCI-60 one-dose screen, 48 h (100 = growth as untreated, 0 = no growth, -100 = all killed)
# Details in all cases: 10 µM
# [1] = system: DU-145 prostate
# [2] = system: K-562 leukemia
# [3] = system: MALME-3M melanoma
# [4] = system: MDA-MB-231 breast
# [5] = system: RXF 393 renal
# [6] = system: SF-268 CNS
# [7] = system: SF-295 CNS
# [8] = system: SF-539 CNS
# [9] = system: UACC-257 melanoma
# [10] = system: M14 melanoma
Structure (SMILES),growth [1],growth [2],growth [3],growth [4],growth [5],growth [6],growth [7],growth [8],growth [9],growth [10]
CC(=O)O[C@H]1CC[C@@]2(C)[C@@H](CC[C@@H]3[C@@H]2CC[C@]2(C)C=C(C=O)C[C@@H]32)C1,49.5%,82.3%,66.8%,103%,120%,66.6%,97.1%,92.7%,98.6%,65.3%
CCCC(C)c1ccc(OCCCCCCN2CCNCC2)cc1 (stereo not given),38.4%,-34.1% (active),37%,-0.569% (active),-13.3% (active),70.4%,-6.71% (active),56.1%,79%,57.5%
CCOC(=O)[C@@H](Cc1ccccc1)NC(=O)c1[nH]c2ccc(Cl)cc2c(=O)c1C,113%,86.5%,107%,106%,98.5%,99.7%,97.4%,101%,81.7%,97.1%
c1ccc(C2CCCCC2)c(OCCCCCN2CCNCC2)c1,72.8%,-13.1% (active),43%,15.9%,36.4%,70.7%,63.5%,68.7%,19.9%,-66.5% (active)
C#Cc1ccc(-n2c(/C=C/c3cc(OC)c(OC)c(OC)c3)nc3ncccc3c2=O)cc1,45.3%,25.6%,50%,58.6%,36.4%,63.3%,38%,78.8%,53.8%,71.9%
CCc1cc2n(n1)-c1ncc(C(=O)OC)cc1Oc1ccccc1-2,111%,102%,120%,102%,114%,103%,101%,97.9%,104%,108%
CCCCCCCCCCCCCCCCCBr,113%,97.4%,108%,112%,109%,109%,97%,99.5%,102%,109%
COc1ccc(-c2nnc(SCC(=O)c3ccccc3)o2)cc1,102%,92.3%,104%,99.3%,94.2%,102%,101%,98.8%,89.4%,101%
Nc1ccccc1NC(=O)CCCCCCC(=O)Nc1ccc2c(c1)/C(=C/c1ccc[nH]1)C(=O)N2,28.7%,46.8%,20%,55.5%,21.2%,23.3%,49.9%,17%,63.5%,50.4%
CC(=O)Nc1ccc(Sc2ccc(NC(C)=O)cc2)cc1,102%,96.2%,102%,100%,109%,102%,102%,92%,94.4%,98.2%
CCCCCCCCCCCCCCCC(=O)N1CCN(C)CC1,87.2%,15.9%,90.3%,54.7%,77%,73.7%,83.7%,73.9%,91.8%,80.2%
COc1ccc(/C(CS(=O)(=O)c2ccccc2)=N\O)cc1,119%,103%,106%,113%,92.1%,115%,88.5%,102%,95.8%,109%
COc1cc(C)c2sc3ccccc3c(=O)c2c1NCCN(C)C,77.1%,-1.18% (active),38.9%,27.9%,59.3%,61.3%,53.6%,66.7%,-22.8% (active),24%
CCCCc1ccc(NC(=O)N(CCCl)N=O)cc1,106%,88.1%,101%,107%,93.4%,79.3%,73.9%,82.2%,103%,99.2%
COc1ccc(/C=C2\CCC3C(CCCC34OCCO4)C2=O)cc1 (stereo not given),87.6%,39.7%,70.5%,96%,96.6%,97.2%,107%,88.8%,91%,95.6%
O=C(Nc1cccc(Cl)c1)Nc1cc2ncncc2cc1OCc1cccc(F)c1,18.9%,8.22% (active),10.8%,27.2%,31.5%,26.6%,7.22% (active),36%,-34.2% (active),-18.2% (active)
CCOC(=O)Nc1ccc2c(c1)C(=O)N(CC)c1ccccc1O2,7.48% (active),8.79% (active),68%,20.2%,-4.5% (active),42.1%,3.36% (active),4.79% (active),64.1%,11.1%
O=c1c2cccc3c(Nc4ccc(Br)cn4)ccc(c32)c2nc3ccccc3n12,99.4%,101%,96.3%,66.2%,99.8%,98.3%,87.1%,89.9%,102%,96.8%
c1ccc(CC(NCCNC(Cc2ccccc2)c2ccccc2)c2ccccc2)cc1 (stereo not given),15.7%,-25.7% (active),-22.5% (active),7.83% (active),-8.13% (active),43.1%,2.14% (active),32.3%,48.5%,2.08% (active)
CCCCCCCCCCSC(=N)N (tested in a mixture with another compound),79.6%,9.73% (active),82.7%,7.07% (active),64.5%,79.1%,94.4%,83.4%,99.5%,65.5%
CCCc1c(CC)c(=N)c2ccccc2n1C,62%,-3.78% (active),-88.7% (active),43.1%,8.09% (active),79.5%,-51.9% (active),68.1%,-64.1% (active),-61.6% (active)
Cc1ccccc1[P+](Cc1ccccc1)(c1ccccc1)c1ccccc1,41%,7.69% (active),-1.44% (active),40.7%,64.6%,33.9%,11%,35.4%,-26.7% (active),15.1%
Cc1nnc2c3nnc(-c4ccc(Cl)cc4)n3c3ccccc3n12,103%,90%,88.6%,100%,102%,100%,88.2%,92.2%,98.1%,96.7%
N#Cc1c2c([nH]c(=O)c1C(N)=O)CCCCC2,115%,113%,90.5%,102%,108%,103%,101%,95.1%,96.7%,95.6%
CNCCCNCCCN1C(=O)c2ccc3c4c(ccc(c24)C1=O)C(=O)N(CCCNCc1ccccc1OC)C3=O,-91.5% (active),4.42% (active),-89.7% (active),7.69% (active),-11.5% (active),4.85% (active),25.3%,24.3%,-80.7% (active),0.979% (active)
O=S(=O)(O)C1(O)CCCCC1,54.1%,85.3%,86.9%,84.4%,89.4%,104%,82.5%,84%,102%,91.2%
COc1ccc(-c2cc(/C=C/C(=O)c3ccc(N)cc3)[nH]n2)cc1OC,22.8%,24.4%,109%,38.8%,21.2%,18.8%,41%,7.79% (active),126%,84.4%
